Source: PubChem BioAssay
SUMO1-SIM PPI = modulators of human SUMO1-mediated protein-protein interactions | P63165 | SUMO1 binding to a labelled peptide, TR-FRET, 1 h | inhibition, % at 20 µM | 0.33% of 360,000 active | AID 602429; in the data active = inhibition above about 37%
ATG4B inh = blocks human ATG4B protease cleavage of LC3 substrate. ATG4B cleavage of LC3-PLA2, NBD-HPC fluorescence, 1 h. inhibition, % at 8.33 µM. 0.51% of 340,000 active; in the data active = inhibition above about 40%
Neddyl block = blocks human cullin neddylation. P61081+Q13564. TR-FRET cullin neddylation, biochemical. inhibition, % at 25 µM. 0.58% of 360,000 active. AID 651699; in the data active = inhibition above about 36%
Target sequence (P61081 whole entry, looked up): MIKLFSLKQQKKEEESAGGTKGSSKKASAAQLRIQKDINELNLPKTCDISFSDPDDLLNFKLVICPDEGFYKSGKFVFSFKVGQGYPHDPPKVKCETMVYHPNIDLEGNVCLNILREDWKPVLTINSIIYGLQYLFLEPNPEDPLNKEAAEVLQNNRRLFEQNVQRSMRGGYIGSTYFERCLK
Target sequence (Q13564 whole entry, looked up): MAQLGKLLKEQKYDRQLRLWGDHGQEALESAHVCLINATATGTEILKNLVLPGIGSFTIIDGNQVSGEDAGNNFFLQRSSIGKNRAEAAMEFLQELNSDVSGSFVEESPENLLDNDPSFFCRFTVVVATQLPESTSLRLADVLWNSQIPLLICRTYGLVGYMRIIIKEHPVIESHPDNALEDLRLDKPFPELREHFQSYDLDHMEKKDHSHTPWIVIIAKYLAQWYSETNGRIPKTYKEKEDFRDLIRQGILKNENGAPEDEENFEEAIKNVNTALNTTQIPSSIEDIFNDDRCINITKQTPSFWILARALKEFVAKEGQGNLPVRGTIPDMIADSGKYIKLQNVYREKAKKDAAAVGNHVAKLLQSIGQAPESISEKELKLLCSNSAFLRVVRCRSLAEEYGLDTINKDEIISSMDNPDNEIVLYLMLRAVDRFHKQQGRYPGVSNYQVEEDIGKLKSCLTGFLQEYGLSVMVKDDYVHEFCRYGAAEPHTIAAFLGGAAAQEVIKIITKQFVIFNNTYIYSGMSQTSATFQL
Rin1-Abl PPI inh = inhibitors of human Rin1-Abl protein interaction. P00519+Q13671. TR-FRET Rin1/Abl binding, biochemical. inhibition, % at 7.35 µM. 0.4% of 360,000 active; in the data active = inhibition above about 5%, passing the limit was not always enough
ATG4B confirm = ATG4B (human) inhibition, single-dose confirmed | shares compounds with ATG4B inh | ATG4B protease fluorescent substrate cleavage assay | inhibition, % at 8.33 µM | 92% of 320 active | AID 504757; in the data active = inhibition above about 39%
PLA2 counter = PLA2 (human) inhibition in ATG4B counter-screen; shares compounds with ATG4B inh; purified PLA2, NBD-C6-HPC fluorescence, 45 min; inhibition, % at 8.33 µM; 66% of 1,600 active; AID 588402; in the data active = inhibition above about 50%
Of the large screens only hits and unclear results are named; the others gave an inactive call (follow-up assays come after a bar, where shown). A selection: hits, their analogues and other compounds. The true share with any hit is near 1.7%.

CC1NC(=O)c2ccccc2-n2c1nc1ccc(F)cc1c2=O (centres undefined)	none (no result: ATG4B inh)
COc1ccccc1C(=O)Oc1ccc2ccc(=O)oc2c1	none (not shown: Neddyl block)
CC1CCCN(C(=O)Cc2cn(Cc3cccc(Cl)c3)c3ccccc23)C1 (centres undefined)	ATG4B inh 48 | PLA2 counter 56
C/C=C/c1ccc(Oc2nnnn2-c2ccc(C(N)=O)cc2)c(OC)c1	ATG4B inh 69 | PLA2 counter 80
C#CCOCCOCCOCCNc1nc(N2CCN(C(=O)CCCCCCCCCCNC(=O)[C@H]([C@@H](C)CC)n3cc(CCCCCN)nn3)CC2)nc(N2CCN(C(=O)CCCCCCCCCCNC(=O)[C@H](CO)n3cc(CCCCCN)nn3)CC2)n1	none
NC(=O)C1CCN(c2nc3ccccc3nc2NS(=O)(=O)c2ccc(Br)cc2)CC1	none
CC(C)c1ccc(NC2CCCN(C(=O)c3ccco3)C2)cc1 (centres undefined)	ATG4B inh 54 | PLA2 counter 53
CCCCOC(=O)C1C2CCC(O2)C1C(=O)OCC (centres undefined)	none
CCn1cc(C(=O)OCC(=O)c2cc(C)n(-c3ccccc3F)c2C)c(=O)c2ccc(C)nc21	ATG4B inh 71.4 | PLA2 counter 74.8
Cc1ccc(NS(=O)(=O)c2cc([N+](=O)[O-])ccc2NNC(=S)Nc2cccc(Cl)c2)c(C)c1	ATG4B inh 88 | PLA2 counter 101
CCCNC(=O)C1(C)CCCN(Cc2ccc3c(c2)OCO3)C1 (centres undefined)	none (no result: ATG4B inh)
COc1ccc(C(=O)N2CCOCC2c2cc(C(=O)NCc3ccccc3)no2)cc1 (centres undefined)	none (no result: ATG4B inh)
Cc1ccc(-c2ccc(/C=C3\C(=O)ON=C3c3ccccc3)o2)c([N+](=O)[O-])c1	ATG4B inh 63 | PLA2 counter inactive
O=C(c1ccccc1)c1cnc(Nc2ccccc2Cl)s1	ATG4B inh 44 | ATG4B confirm 65 | PLA2 counter inactive
COC(=O)Cn1c(=O)c2c(n(Cc3ccccc3)c1=O)N/C(=C/c1ccc(Br)cc1)C2=O	ATG4B inh 53.5 (not shown: Neddyl block) | PLA2 counter 61.1
CC(/C=C1\SC(=S)N(CCCC(=O)Nc2ccc(C(=O)O)cc2)C1=O)=C\c1ccccc1	ATG4B inh 65 | ATG4B confirm 41 | PLA2 counter inactive
O=C(NC(Cc1c[nH]c2ccccc12)C(=O)Nc1ccc(F)c([N+](=O)[O-])c1)c1cccs1 (centres undefined)	ATG4B inh 71.2 | PLA2 counter 80.8
CN(CCc1ccccc1)C(=O)c1ccc(NC(=O)Cc2cccc(NC(=O)C3CCN(C(=O)C4CCC4)CC3)c2)cc1	none
CCn1c(O)c(/C=C2\C=Nc3ccccc32)sc1=Nc1ccccc1	ATG4B inh 43 | PLA2 counter inactive
O=C(Cc1ccccn1)c1ccncc1	none
c1ccc(-c2csc(NC3CCCCC3)n2)cc1	none
Cc1c(Cl)cccc1NC(=S)NCc1ccccc1	ATG4B inh 54 | PLA2 counter 70
O=C(c1ccc(Cl)c(S(=O)(=O)Nc2ccccc2C(=O)N2CCc3ccccc3C2)c1)N1CCc2ccccc2C1	ATG4B inh 48 | ATG4B confirm 62 | PLA2 counter inactive
CCOCc1cnc(C)nc1NCC(=O)c1c(C)n(C)c2ccc(OC)cc12	none
C/C(=N/NC(=O)c1cc2ccccc2cc1O)C1C(=O)c2ccccc2C1=O	ATG4B inh 49 | ATG4B confirm 73 | PLA2 counter inactive
O=c1[nH]c(NNC(=S)NCc2ccccc2)nc2c1C1(CCCCC1)Cc1ccccc1-2	ATG4B inh 72 | PLA2 counter 79
CC(=C\c1ccccc1)/C=C1/SC(=S)N(CCCC(=O)O)C1=O	ATG4B inh 52 | ATG4B confirm 78 | PLA2 counter inactive
COc1ccc(C2CC(c3ccccc3)=NN2C(=O)COC(=O)CNC(=O)c2ccccc2)cc1 (centres undefined)	none
N#CCCN(Cc1cccnc1)C(=S)NC(=O)c1ccccc1	none
CCn1cc(C(=O)OCC(=O)c2cc(C)n(-c3ccc(OC(F)F)cc3)c2C)c(=O)c2ccc(C)nc21	ATG4B inh 72.0 | PLA2 counter 74.2
O=C(O)c1ccc(NC(=O)c2ccc3c(c2)C(=O)N(CC2CCCO2)C3=O)cc1 (centres undefined)	none
O=c1c2ccccc2nc(SCc2ccc([N+](=O)[O-])cc2)n1-c1ccccc1	ATG4B inh 40 | PLA2 counter inactive
O=C(Nc1nc(-c2ccccc2)cs1)NC1CCCCC1	ATG4B inh 58 | PLA2 counter 66
CC(C)N1C(=O)NC2NC(=O)N(C(C)C)C21 (centres undefined)	none (no result: ATG4B inh)
CCC(CC)NC(=O)COC(=O)c1ccc(OCC(=O)Nc2ccccc2OC)c(OC)c1	none
CCOc1cc(C(=O)OCC(=O)c2c(C)[nH]c3ccccc23)ccc1OCC(=O)N1CCOCC1	SUMO1-SIM PPI 39
COc1cc([N+](=O)[O-])c2nc(C(=O)O)ccc2c1	none
Cc1ccccc1/C=N/Nc1nc2ccccc2[nH]1	none
CC(C)C[C@@H](CN)NC(=O)c1nc[nH]c1C(=O)N[C@@H](C)C(=O)CNC[C@H](C)NC(=O)c1nc[nH]c1C(=O)N[C@@H](C)C(=O)O	none
CCn1cc(C(=O)OCC(=O)c2cc(C)n(-c3ccccc3)c2C)c(=O)c2ccc(C)nc21	ATG4B inh 66.2 | PLA2 counter 68.3
O=C(c1ccc(-n2c(SCc3cccc(F)c3)nc3ccccc3c2=O)cc1)N1CCOCC1	ATG4B inh 48 | ATG4B confirm 59 | PLA2 counter inactive
O=C(CSc1cccc2cccnc12)N/N=C/c1ccc(O)cc1	none
COCCNC(=O)C1(C)CCCN(Cc2cc(-c3ccccc3)on2)C1 (centres undefined)	none (no result: ATG4B inh)
O=S(=O)(Nc1nc2ccccc2nc1Nc1ccc2c(c1)OCCO2)c1cccs1	Neddyl block 41.6
O=S1(=O)c2c(F)cccc2O[C@@H](COCc2ccccc2)CN1CCc1ccc(F)cc1	none
Cc1[nH]c2ccccc2c1C(=O)C(C)OC(=O)c1ccc(NC(=O)CC#N)cc1 (centres undefined)	none
COc1ccc(C(c2nnnn2C2CCCCC2)N2CCN(C/C=C/c3ccccc3)CC2)cc1 (centres undefined)	none (no result: ATG4B inh)
CCCCC1=CC2=CC(=O)C(C)(OC(=O)c3cccs3)C(=O)C2=CO1 (centres undefined)	none
CC(C=CC(O)=C1C(=O)CNC1=O)=C[C@@H](C)C1OC2(C)OC(C(=O)C3O[C@@]32C)C1C (some centres undefined)	none (no result: ATG4B inh, Rin1-Abl PPI inh)
Cc1c(Cl)cccc1NC(=S)NCc1ccc(Cl)cc1	ATG4B inh 70 | PLA2 counter 81
Cc1ccc(C)c(CNC(=O)Nc2ccccc2)c1	ATG4B inh 48.9 | PLA2 counter 50.5
CCCc1c(C(=O)N/N=C/c2c[nH]c3ccccc23)nnn1-c1nonc1N	none (no result: ATG4B inh)
O=C(O)c1cc2c(cc1NC(=O)c1ccccc1OC(F)F)OCCCO2	ATG4B inh 44 | ATG4B confirm 58 | PLA2 counter inactive
Cn1c(O)c(/C=C2\C=Nc3ccccc32)sc1=Nc1ccc(C(=O)O)cc1	none
COC(=O)[C@]12CCCCC=C1N(Cc1ccc3c(c1)OCO3)C(=O)[C@H](CC(=O)NCC1CCCCC1)C2	none (no result: ATG4B inh, Rin1-Abl PPI inh)
c1ccc2nc(N3CCCC3)c(N3CCCC3)nc2c1	Neddyl block 46.3
